Screening results deposited in PubChem by several laboratories.
MazEF act: activators of E. coli MazEF toxin-antitoxin RNase. activation, % at 20 µM. P0AE70. 350,000 compounds, 0.32% hits. FAM/BHQ RNA-DNA oligo cleavage fluorescence, 5 h; in the data active = activation above about 50%
Target sequence (P0AE70 whole entry, looked up): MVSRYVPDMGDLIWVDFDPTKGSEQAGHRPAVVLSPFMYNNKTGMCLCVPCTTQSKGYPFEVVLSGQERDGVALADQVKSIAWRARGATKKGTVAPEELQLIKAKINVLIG
PfHsp40 rescue: restores yeast growth despite PfHsp40 toxicity. S. cerevisiae expressing PfHsp40, growth rescue, ATP luminescence. growth rescue, % at 12.5 µM. 340,000 compounds, 0.68% hits; in the data active = growth rescue above about 28%, passing the limit was not always enough; inconclusive = no clear call, values can overlap the other calls;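 also: yeast W303a lacking pdr1 and pdr3 grown in galactose medium; growth measured after three days at 30 °C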
Anthrax LF inh2: anthrax lethal factor protease inhibition | AID 588501 | 360,000 compounds, 0.12% hits | P15917 | multiplex microsphere protease cleavage assay, LF | inhibition, % at 10 µM; also: plate controls were buffer without enzyme for full effect and enzyme alone for no effect
BoNT-A LC inh2: inhibitors of Botulinum neurotoxin A light chain protease; 360,000 compounds, 0.17% hits; AID 588499; inhibition, % at 10 µM; multiplex microsphere protease substrate cleavage, flow cytometry; also: plate controls were buffer without enzyme for full effect and enzyme alone for no effect
Bead autofluor: flagged as autofluorescent in microsphere protease counterscreen; compound autofluorescence counterscreen, microsphere flow cytometry; hits give high values; fluorescence intensity (no concentration beside the values); 360,000 compounds, 3.1% hits; AID 624483; in the data active = fluorescence intensity above about 16000; inconclusive = no clear call, values can overlap the other calls
BoNT F protease: inhibitors of Botulinum neurotoxin F light chain protease | Multiplex microsphere protease cleavage assay, flow cytometry | inhibition, % at 10 µM | 360,000 compounds, 0.22% hits; in the data active = inhibition above about 35%, passing the limit was not always enough; inconclusive = no clear call, values can overlap the other calls; also: plate controls were buffer without enzyme for full effect and enzyme alone for no effect
An asterisk follows results filed as active; ? = inconclusive; nt = not tested or not shown. Sampled rows, rich in hits. Any-hit rate of the full collection: about 4.3%. Rule as the data show it, unless noted: active = inhibition above about 30%; inconclusive = no clear call, values can overlap the other calls; inactive = below that.

SMILES	MazEF act	PfHsp40 rescue	Anthrax LF inh2	BoNT-A LC inh2	Bead autofluor	BoNT F protease
CCn1c(SCC(=O)N2CCC(C)CC2)nc2c([nH]c3ccccc32)c1=O	-5	nt	0	0	3141	-1
Cc1cccc(NC(=O)c2c(O)c3ccccc3[nH]c2=O)c1	-6	1	-1	0	3051	-18
Cc1ccc(CCNc2ncnc(Cl)c2N)cc1	-5	733*	-7	-2	?	-21
C=CCOCC(O)Cn1c(N2CCCC2)nc2c1c(=O)[nH]c(=O)n2C (stereo unspecified)	3	-2	0	0	3786	-11
O=C(NCc1n[nH]c(=S)n1-c1ccccc1)c1ccco1	1	-1	-8	9	19724*	10
CC(=O)NN1C(=O)c2ccc3c4c(ccc(c24)C1=O)C(=O)N(NC(C)=O)C3=O	69*	0	nt	nt	nt	nt
Cc1cc2ccccc2c(=O)n1CC(=O)NCC(=O)N1CCN(c2ccccc2)CC1	3	0	-3	-3	23551*	-5
Cc1ccc(-c2csc3ncnc(N4CCN(S(=O)(=O)c5cccs5)CC4)c23)cc1	-15	122*	-13	-1	3306	-15
CC1(C(=O)O)CCCN(C(=O)c2ccc3c(c2)C(C)(C)CCC3(C)C)C1 (stereo unspecified)	nt	nt	2	0	3794	4
C(=N\n1cnnc1)/c1ccc2c(c1)OCO2	2	1	0	-2	24727*	-3
CC(CC(=O)O)CC(=O)Nc1ccccc1C(=O)O (stereo unspecified)	-2	0	3	0	22711*	-5
COc1ccc(-n2nnnc2SCC(=O)NC2CC2)cc1	-2	-1	-6	-10	8008	-23
CC(=O)Nc1ccc(/C=N/Nc2nncc3ccccc23)cc1	3	0	0	5	3024	48*
Cc1ccc(C2C(C#N)=C(N)SC(N)=C2C#N)c(C)c1	-404	-1	28	40*	7929	71*
O=C1C2C3C=CC(C3)C2C(=O)N1c1ccc2ccccc2n1 (stereo unspecified)	4	-2	-1	-1	3330	2
COc1cc(C(=O)NCc2ncccc2C)ccc1OC1CCN(C(C)=O)CC1	0	2	-4	-3	6267	-5
Cc1nc2ccc(C(=O)NCCCN3CCCC3=O)cn2c1N(C)C(=O)CCc1ccccc1	nt	nt	-6	0	4003	-6
O=C1C(Cc2ccccc2)Nc2ncnc(N3CCc4ccccc4C3)c2N1Cc1ccc(Cl)cc1 (stereo unspecified)	-7	38*	-6	0	4089	6
CC1(C)N(OCc2ccccc2)C(=O)C(=O)N(OCc2ccccc2)C1(C)C	0	-1	-13	?	20720*	8
Cc1cccc(-n2cccc2)c1C#N	-4	1	-1	0	10388	-2
C=CCn1c(O)c(C(CC)=Nc2ccc(N(CC)CC)cc2)c(=O)[nH]c1=O	3	0	-3	1	21974*	1
Cc1cccc(C2=NN(c3ccc(Br)cc3)[C@@H](C(=O)N3CCOC3=O)[C@@H]2C)c1	-2	1	-1	0	3744	-5
COc1ccccc1N=Cc1c(C)[nH]n(-c2ccc(C)cc2C)c1=O	9	58*	2	0	4591	-5
NC(=O)c1cnn2c(C(F)(F)F)cc(-c3ccc(F)cc3)nc12	7	-1	-1	-2	22634*	-2
CCOc1ccc2nc(SCC(=O)NCc3ccco3)sc2c1	-11	-2	0	3	21294*	4
SMILES	MazEF act	PfHsp40 rescue	Anthrax LF inh2	BoNT-A LC inh2	Bead autofluor	BoNT F protease
O=C(Cn1ccc2cc(S(=O)(=O)N3CCCC3)ccc21)NCCc1ccccc1	-2	1	0	2	4149	1
Cn1cc(S(=O)(=O)NC[C@H]2O[C@@H](n3ccc(=O)[nH]c3=O)[C@H](O)[C@@H]2O)cn1	-1	-1	-1	0	3979	0
O=C(C1CCN(S(=O)(=O)c2ccccc2)CC1)N1CCCCCC1	3	2	-6	0	4598	-2
O=C(/C(=C\c1ccccc1)c1nc2ccccc2[nH]1)c1ccc(Cl)cc1	4	1	-3	-1	2536	-4
CCCNC(=O)Cn1cnc2sc(C(=O)N3CCN(c4ccc(F)cc4)CC3)c(C)c2c1=O	-1	-1	-1	0	20571*	1
Cc1cccc(C)c1NC(=O)c1sccc1SCc1cccc(C(F)(F)F)c1	-3	0	-2	-4	17658*	-6
CC1=C([N+](=O)[O-])C(c2ccc3c(c2)OCO3)N(C)C(=O)N1C (stereo unspecified)	4	1	27	-2	3472	?
O=C(O)CCCN1C(=O)/C(=C/c2ccncc2)SC1=S	-7	4	1	0	4598	-8
Cc1ccnc(N2CCC(C(=O)Nc3ccc4c(c3)CCC4)CC2)n1	-3	-1	-2	-1	17140*	-4
O=C1CCCc2c1nn(-c1ccccc1)[n+]2[O-]	5	-1	-16	10	18962*	10
C[C@@H]1CN([C@@H](C)CO)C(=O)c2c(c3ccccc3n2C)-c2ccccc2CO[C@H]1CN(C)C(=O)[C@H](C)c1ccccc1	4	nt	-3	-1	3510	-2
C[C@H](NC(=O)c1nc[nH]c1C(=O)N1CCNCC1)C(=O)OC(C)(C)C	2	1	-8	0	2970	2
COc1cnc(-c2ccccn2)nc1N(C)c1ccccc1	5	183*	-9	-1	3614	?
O=C(CC1C(=O)NCCN1C(=S)Nc1ccccc1)Nc1ccc2c(c1)OCCO2 (stereo unspecified)	5	0	-2	-3	24623*	-5
COc1ccc(C(C)NC(=O)c2ccoc2C)cc1OC (stereo unspecified)	1	-1	-2	-4	24236*	-6
O=C(CSc1nnc(Cc2ccccc2)n1Cc1ccco1)NC12CC3CC(CC(C3)C1)C2	2	1	0	?	23614*	2
CCn1ncc(C2=NOC(C(=O)NCCc3ccccc3)C2)c1C (stereo unspecified)	3	0	0	0	9809	0
COc1ccc(NC(=S)Nc2ccccc2SC)c(OC)c1	6	0	-5	0	4713	-3
OCCNc1ncnc2c1c(-c1ccccc1)c(-c1ccccc1)n2Cc1ccco1	-3	0	-1	1	2315	1
CCn1c(SCC(=O)NCCc2ccccc2)nnc1-c1cccs1	-3	-1	-3	-1	4607	9
Fc1cccc(CCN2C(=S)NC[C@@H]2CC2CCCCC2)c1	-7	122*	-4	0	2797	-2
O=S(=O)(NC1CC1)c1ccccc1	4	0	-20	-1	3630	19
COc1ccc(CCN(C)Cc2c(F)cccc2F)cc1OC	3	0	-2	?	23473*	-2
COc1ccc(CC(=O)OCC(=O)NC(=O)NC23CC4CC(CC(C4)C2)C3)cc1	-3	2	-1	-1	24237*	-1
Cc1cc(C)nc(N2CCC(C(=O)Nc3cccc(C(F)(F)F)c3)CC2)n1	-10	1	0	-1	17064*	-1
